# rTrxR1 inhibitor: rat TrxR1 inhibition; recombinant rTrxR1, NADPH fluorescence consumption, selenite substrate; O89049; AID 588453; Potency, µM (top dose mostly 114 µM), for the others: at the top dose activity change, negative = inhibition, actives largely listed as inhibitors; actives 1% (n = 390,000); also: % is scaled to controls: 0 for no effect and ±100 for the full control effect; nearly all actives have a fitted effect of over 65% in size
# Target sequence (O89049 whole entry, looked up): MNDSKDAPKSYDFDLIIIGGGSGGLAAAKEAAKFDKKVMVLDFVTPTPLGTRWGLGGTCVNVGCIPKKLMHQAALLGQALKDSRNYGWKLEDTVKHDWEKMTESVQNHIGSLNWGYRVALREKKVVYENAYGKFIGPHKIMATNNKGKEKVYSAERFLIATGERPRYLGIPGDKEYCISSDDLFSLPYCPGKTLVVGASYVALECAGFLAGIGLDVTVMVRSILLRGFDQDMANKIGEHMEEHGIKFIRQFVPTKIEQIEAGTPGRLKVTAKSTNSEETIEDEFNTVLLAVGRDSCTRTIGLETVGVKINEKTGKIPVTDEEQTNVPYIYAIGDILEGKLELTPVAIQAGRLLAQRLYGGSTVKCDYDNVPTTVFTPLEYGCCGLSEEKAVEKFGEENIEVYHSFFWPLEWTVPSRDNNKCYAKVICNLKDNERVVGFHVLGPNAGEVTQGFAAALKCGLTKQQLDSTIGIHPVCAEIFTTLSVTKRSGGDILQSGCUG
#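 Rat TrxR1 (90 nM in the dispensed reagent) was pre-reduced with 400 uM NADPH for 5 min at room temperature, then incubated with compound for 15 min. After 400 uM selenite was added, NADPH fluorescence (Ex 340/Em 450 nm) was followed for 8 min.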
# GALK inh: blocks human galactokinase activity; P51570; actives 0.007% (n = 270,000); AID 1868; Potency, µM (titrated, usually from 57.5 µM), without a hit: at the highest dose activity change, negative = inhibition, most hits filed as inhibitors; Purified GALK, Kinase-Glo residual ATP luminescence; also: % is scaled to controls: 0 for no effect and ±100 for the full control effect
#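 Human GALK (5 nM) with 35 uM ATP and 100 uM galactose in 20 mM HEPES pH 8.0, 5 mM MgCl2, 60 mM NaCl, 1 mM DTT, 0.01% BSA. After 1 h at room temperature, leftover ATP was read by Kinase-Glo Plus luminescence.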
# TrxR1 substrate: substrates of rat thioredoxin reductase 1; O89049; purified TrxR1 substrate turnover, NADPH consumption readout; Potency, µM (series often up to 114 µM), without a hit: top-dose activity change, negative = substrate turnover; actives 0.01% (n = 390,000); also: % is scaled to controls: 0 for no effect and ±100 for the full control effect; nearly all actives have a fitted effect of over 50% in size
#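 Rat TrxR1, dispensed at 90 nM, was prereduced with 400 uM NADPH (final) for 5 min at ~22 deg C, then incubated with compound 15 min before 400 uM selenite. A first-read NADPH fluorescence drop versus no-compound background flagged substrates.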
# Nrf2 activator: activators of Nrf2 (ARE) signaling | AREc32 ARE-luciferase reporter (MCF7-derived line), luminescence, 24 h | Potency, µM (series often up to 46.1 µM), without a hit: top-dose activation, hits mostly activators | actives 0.31% (n = 410,000) | AID 624171; also: % of control where 0% means no effect; nearly all actives have a fitted effect of over 65% in size
#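 AREc32 cells carrying an ARE-driven firefly luciferase reporter were seeded at 1000 cells/well in OPTI-MEM with 5% FBS, then exposed to compound for 24 hr at 37 deg C. Luminescence was read with Steady-Glo after 30 min at RT.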
# Nrf2 block: Nrf2 pathway inhibition | A549 ARE-Fluc reporter, luciferase luminescence, 18-24 h | Potency, µM (top dose mostly 46 µM), without a hit: at the top dose activity change, negative = inhibition, actives largely listed as inhibitors | actives 2.1% (n = 360,000); also: % is scaled to controls: 0 for no effect and ±100 for the full control effect; nearly all actives have a fitted effect of over 60% in size
#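 Cells were seeded and rested 2 h, then exposed to compounds for 18-24 h. CellTiter-Fluor was read first as a viability measure. BugLite was added 15 min before the final luminescent read of ARE-luciferase activity in A549 cells.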
# A549 viability: kills or reduces viability of A549 cells in Nrf2 counter-screen; AID 504648; Potency, µM (highest dose often 46 µM), without a hit: at the highest dose activity change, negative = cytotoxicity, most hits filed as inhibitors; actives 0.16% (n = 390,000); A549 ARE-Fluc cells, CellTiter-Fluor viability, 18-24 h; also: % is scaled to controls: 0 for no effect and ±100 for the full control effect
#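 A549 ARE-Fluc cells in 5% FBS OPTI-MEM, 5000 cells/well, rested 2 h then exposed to compounds in concentration-response for 18-24 h at 37 °C. Viability by CellTiter-Fluor fluorescence (Ex 405/Em 525) after 30 min; luciferase luminescence (BugLite, 15 min, RT) read afterwards.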
# * = called active by the depositor; u = inconclusive; x = not tested or not shown; ! = a repeat was not active; [ ] = dose if it differs, or a comment. Compounds with a hit are over-represented: about 3% of the library has one in this group of screens. Calls follow the shape of the dose curve; as a rule, active = well fitted curve in the direction sought with a large enough effect; inconclusive = small, poorly fitted or top-dose-only effect, or another doubt; inactive = no such curve, though single readings can be large; an effect the other way counts as inactive or inconclusive. Potency is read from the fitted curve at half-maximal effect.
SMILES,rTrxR1 inhibitor,GALK inh,TrxR1 substrate,Nrf2 activator,Nrf2 block,A549 viability
Cc1ccc(S(=O)(=O)N2C[C@@H]3[C@H]4CC[C@H](C4)[C@@H]3[C@@H](C)[C@@H]2c2cn(Cc3ccccc3)c3ncccc23)cc1,36.0%,x,6.5%,3.4%,20.6µM*,-0.1%
CCN(CC)S(=O)(=O)c1cc(NC(=O)CSc2nc3c(cc2C#N)C(=O)CC(C)(C)C3)ccc1C,16.2%[57.1 µM],-3.2%,-17.0%[57.1 µM],8.1%,18.4µM*,u
O=C(Nc1ccc(F)c(F)c1)C(c1ccccc1)N1Cc2ccccc2C1=O (configuration not stated),-10.3%,x,-14.7%,4.7%,-7.0%,u
CC(=O)c1ccc(NC(=O)COCc2cc(-c3ccc(F)cc3)on2)cc1,8.4%,x,-4.6%,0.1%,12.3%,0.1%
CCN(CC)c1ccc(/C=C/C(=O)c2cccnc2)cc1,3.3%,1.7%,-11.2%,0.2%,u,-10.1%
CC1Cc2cc(S(=O)(=O)N3CCN(c4ccccc4F)CC3)ccc2N1C(=O)C1CC1 (configuration not stated),18.4%,-5.8%,-2.2%,-0.5%,14.6µM*,-8.4%
CCOc1ccc(NC(=O)C2CCN(S(=O)(=O)c3ccc4c(c3)oc(=O)n4C)CC2)cc1,-1.3%,x,-6.2%,-0.8%,11.8%,5.1%
O=C(/C=C/c1ccc(Br)o1)NCCCN1CCOCC1,8.91µM*,-3.8%,-2.5%,0.6%,-1.1%,5.8%
O=C1C=CC(=O)N1c1ccc2c(c1)C(NC(=O)C(F)(F)F)c1ccccc1-2 (configuration not stated),1.78µM*,x,3.7%,22.7%,-16.6%,-7.6%
Cc1cccc(CSc2cccc3cccnc23)c1,-23.6%[57.1 µM],0.3%,15.2%,22.4µM*,-7.7%,-1.7%
COc1ccc(Br)cc1C(=O)Nc1ccc(N2CCN(S(C)(=O)=O)CC2)cc1,35.0%[0.457 µM],0.6%,18.3%,2.5%,18.4µM*,-18.4%
O=c1oc2ccccc2c(Nc2ccc(Cl)cc2)c1[N+](=O)[O-],20.7%,x,1.9%,14.0%,16.4µM*,-4.0%
O=C(c1ccc(F)cc1)C(CN1CCOCC1)c1ccccc1 (configuration not stated),56.2µM*,7.2%,-10.4%,u,-29.4%,-1.6%
Cc1occc1C(=O)Nc1cccc(C(F)(F)F)c1,9.9%,0.8%,4.2%,3.4%,-4.3%,u
CCOC(=O)c1cc([N+](=O)[O-])cc([N+](=O)[O-])c1Sc1ncnc2nc[nH]c12,0.447µM*,x,0.4%[57.1 µM],-3.0%,4.0%,u
O=C(CSc1nnc(-c2ccc(Cl)cc2)c(-c2ccc(Cl)cc2)n1)NC1CCCC1,-0.8%[57.1 µM],x,-0.1%[57.1 µM],4.7%,x,0.5%
COc1ccc(C(=O)Nc2ccc(NC(=O)c3ccccc3)cc2)cc1S(=O)(=O)N1CCOCC1,13.7%[57.1 µM],1.7%,6.5%[57.1 µM],0.4%,u,-14.9%
Oc1c(Br)cc(Br)c2cccnc12,6.5%,x,8.7%,3.4%,u,-17.0%
Cc1cc2c(s1)c1cnn(Cc3cccc(C(F)(F)F)c3F)c(=O)c1n2C,x,x,x,x,-7.4%,0.0%
Cc1cccc(C(=O)NC(=S)Nc2ccc(N3CCOCC3)cc2)c1,31.6µM*,-3.7%,-7.9%,-0.7%,-9.0%,1.4%
CC(=O)N1c2c(cc(Br)cc2S(=O)(=O)N2CCN(c3ccccc3F)CC2)CC1C (configuration not stated),26.6%[57.1 µM],-4.4%,-14.2%,-0.6%,23.1µM*,-6.9%
Cn1ncc2ccc(-c3ccc4ncnc(NCc5cccs5)c4c3)cc21,x,x,x,x,-10.4%,-2.5%
O=[N+]([O-])c1ccc(Cl)c(C[n+]2cccc3ccccc32)c1,-3.6%,2.7%,-3.4%,-1.5%,11.6µM*,-14.8%
CN(C)CCCNC(=O)c1cc(C(=O)C2CCCCC2)c[nH]1,17.0%,1.5%,6.4%[57.1 µM],-0.7%,-9.8%,4.9%
CS(=O)(=O)c1ccc(CNC(=O)C2(C(F)(F)F)C/C(=C\Cc3ccccc3)CCCO2)cc1 (configuration not stated),19.0%,x,-2.7%,3.6%,18.4µM*!,8.6%
SMILES,rTrxR1 inhibitor,GALK inh,TrxR1 substrate,Nrf2 activator,Nrf2 block,A549 viability
O=C(NCc1ccccc1)c1nc(S(=O)(=O)Cc2ccccc2)ncc1Cl,2.82µM*!,1.0%,-2.4%,-4.5%,u,u
O=C1OC(Nc2nc3ccccc3s2)c2ccccc21 (configuration not stated),-23.8%,1.0%,-7.8%,-0.6%,0.2%,1.5%
NCCCn1c(C(=O)c2cc(Cl)c(N)c(Cl)c2)c2ccc([N+](=O)[O-])cc2[n+]1[O-],u,x,-4.9%,u,156.8%,18.4µM*
COc1ccccc1-c1cc(C(F)(F)F)nc(S(=O)(=O)CCCC(=O)O)n1,-26.4%,0.2%,11.4%,11.2µM*,x,-17.7%
CN(C)S(=O)(=O)Oc1ccsc1C(=O)Nc1ccc(C(F)(F)F)cc1,10.7%[57.1 µM],-4.2%,5.1%[57.1 µM],u,-12.4%,3.7%
CC1(c2nnc(-c3ccncc3)o2)CC(c2c(Cl)cccc2Cl)=NO1 (configuration not stated),-16.8%,-2.2%,-9.3%,0.3%,9.2%,2.7%
CC1CCCN(Cc2c(O)ccc3c(=O)c(Oc4ccccc4Cl)c(C(F)(F)F)oc23)C1 (configuration not stated),15.3%,x,1.3%,-0.5%,5.1%,-7.1%
CCn1c(=O)cc(SCC(=O)Nc2cc(OC)c(OC)c(OC)c2)c2ccccc21,-10.5%,-1.5%,-7.0%,4.9%,u,-12.2%
Cc1ccc(-n2c(=O)[nH]c3cc(C(=O)NCCc4ccccc4)ccc3c2=O)cc1,18.3%,x,8.9%[2.29 µM],-0.2%,-6.3%[9.27 µM],-3.1%
COc1cc(-c2nc3ncccn3c2Nc2ccc(C)cc2C)ccc1O,-25.8%,x,-8.6%,10.2%,u,0.0%
O=C(NC(=S)Nc1ccccc1N1CCCC1)c1ccco1,-7.8%,4.5%,-8.0%,14.1µM*,3.7%,2.0%
Cc1ccccc1-c1cc(C(=O)NCc2ccc(OC(F)(F)F)cc2)n(CC2CC(c3cccnc3)=NO2)n1 (configuration not stated),29.5%[57.1 µM],x,4.8%[57.1 µM],-2.6%,20.6µM*,-25.3%
CC(C)(C)c1cc(N2CCOCC2)n2ncc(-c3ccc(Cl)cc3)c2n1,89.1µM*,-4.4%,174.3%,7.3%,u,6.1%
O=C(Nc1ccccc1Cc1ccccc1)c1ccccc1NS(=O)(=O)c1ccc(Cl)s1,-10.5%,0.5%,-8.0%,4.1%,18.4µM*,u
Clc1ccc(CSc2nnc(CNc3cccc(Cl)c3)o2)cc1,13.1%[57.1 µM],0.1%,4.6%[57.1 µM],0.0%,-17.5%,7.1%
Cc1noc(C)c1S(=O)(=O)N1CCC(C(=O)N2CCN(c3cccc(C(F)(F)F)c3)CC2)CC1,3.0%,x,-7.9%,-0.1%,18.4µM*,-15.0%
COC(=O)N1C(=O)[C@](c2ccccc2)(C2CCCCC2)N1C(=O)OC,u,x,-4.6%,u,u,-8.5%
O=C(CSc1nccc(-c2cccs2)n1)Nc1ccc(F)c(Cl)c1,19.1%,x,-1.3%,7.94µM*,u,-1.3%
